From PubChem BioAssay AID686996 (Broad Institute, 2013)
Where “and” joins values, the source holds several entries; their conditions need not be identical. Equal entries are not always repeated. Out of some 350,000 compounds screened, about 1,900 (0.54%) were called active.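 How the source made its calls: active means mean inhibition across replicates at least about 35%, with every replicate also reaching that limit (limit read from the data); inconclusive means only one of the two criteria met; inactive means neither criterion met.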 Shown is part of a subset that was picked to be rich in actives. Some compounds were tested as several samples or in several runs, with calls that do not always agree.

Target: Caspase-6 (Homo sapiens) (UniProt P55212)
Sequence (P55212 24-179 limits assumed): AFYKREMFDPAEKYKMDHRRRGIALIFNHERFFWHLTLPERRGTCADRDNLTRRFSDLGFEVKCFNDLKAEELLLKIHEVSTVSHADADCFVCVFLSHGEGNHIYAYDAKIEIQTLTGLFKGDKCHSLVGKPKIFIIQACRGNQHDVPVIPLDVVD
Sequence (P55212 194-293 limits assumed): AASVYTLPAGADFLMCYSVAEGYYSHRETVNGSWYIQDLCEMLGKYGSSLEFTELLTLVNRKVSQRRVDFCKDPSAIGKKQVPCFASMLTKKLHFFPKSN
Assay: inhibition of CASP6 peptide cleavage – biochemical, VEID-R110 fluorescence, single point, set 2, primary screen (AID 686996);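 further: 0% = median of neutral control wells and 100% = no fluorescence left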
Conditions: purified caspase-6, Z-VEID-R110 cleavage fluorescence; at 12.5 µM; stronger effect = higher value

Compound | inhibition
O=C(Cc1ccc(Br)cc1)NCCc1ccccc1 | 0.216% (inactive)
Cc1ccccc1-c1ccc2c(c1)O[C@H](CN(C)Cc1ccc(C(=O)O)cc1)[C@@H](C)CN([C@H](C)CO)S2(=O)=O | -3.25% (inactive)
O=C(CN1CCN(S(=O)(=O)c2cc(Cl)ccc2Cl)CC1)c1ccc(O)c(O)c1 | 35.7% (active)
O=C(NC(=O)N1CCOCC1)c1ccccc1 | -0.559% (inactive)
Cc1noc(C)c1S(=O)(=O)N(C)C[C@@H]1Oc2ccc(NC(=O)Cn3cnnn3)cc2CC(=O)N([C@@H](C)CO)C[C@@H]1C | 2.4% (inactive)
C[C@@H]1CCCCO[C@H](CN(C)C(=O)Cc2ccccc2)[C@H](C)CN([C@H](C)CO)C(=O)c2cc(NS(=O)(=O)c3cn(C)cn3)ccc2O1 | -3.5% (inactive)
C[C@@H](NC(=O)C[C@H]1CC[C@@H](NC(=O)Cc2ccccn2)[C@@H](CO)O1)c1ccccc1 | -7.46% (inactive)
CC(C(=O)Nc1ccc(O)c(C(=O)O)c1)N1C(=O)/C(=C/c2cccs2)SC1=S (centres undefined) | 27.5% (inactive)
CNC(=O)COc1ccc(S(=O)(=O)Nc2ccccc2)cc1 | 0.091% (inactive)
O=C(c1ccc2c(c1)OCO2)N1CC(=O)N2[C@H](C1)[C@@H](c1ccc(C#Cc3ccccc3)cc1)[C@@H]2CO | -1.08% (inactive)
COc1ccc(NS(=O)(=O)c2ccc(Oc3c(C#N)cccc3C#N)cc2)cc1 | -1.42% (inactive)
CCC(=O)N1C[C@@H](C)[C@H](OC)CN(C)C(=O)c2cc(NC(=O)NC3CCCC3)ccc2OC[C@H]1C | 0.917% (inactive)
O=C(Cc1ccccc1)N[C@H]1C=C[C@H](CC(=O)N2CCCCC2)O[C@@H]1CO | -1.28% (inactive)
CCC(=O)N1CCC2(CC1)CN(Cc1ccc(Cl)cc1)[C@@H](CO)c1[nH]c3cc(OC)ccc3c12 | 1.51% (inactive)
COc1cc(C(=O)NCC(c2ccco2)N2CCCC2)ccc1OCc1ccccc1 (centres undefined) | -1.23% (inactive)
C/C=C/c1ccc([C@@H]2[C@H](CO)N(S(=O)(=O)Cc3ccccc3)C23CN(C(=O)C2CCOCC2)C3)cc1 | 0.958% (inactive)
O=C(COC(=O)Cc1ccc(Cl)cc1Cl)NCc1ccco1 | 3.33% (inactive)
Cc1cc(/C=N/Nc2ccc([N+](=O)[O-])cn2)c(C)n1-c1cccc(C(=O)O)c1 | 40.7% (active)
O=C(N[C@@H]1CC[C@@H](CC(=O)N2CCc3ccccc3C2)O[C@H]1CO)C1CC1 | -3.42% (inactive)
O=C(C[C@@H]1CC[C@@H]2[C@H](COC[C@H](O)CN2S(=O)(=O)c2ccccc2F)O1)NCc1ccccc1F | 4.05% (inactive)
CC1(C(=O)Nc2ccc3c(c2)OCCO3)CN(S(C)(=O)=O)CC(=O)N1Cc1cccc(F)c1 (centres undefined) | 1.36% (inactive)
O=C(C[C@H]1CC[C@H]2NC[C@@H](O)COC[C@@H]2O1)NCCN1CCCC1 | -1.22% (inactive)

Compound | inhibition
COc1c(O)cc2oc(-c3ccc(O)c(O)c3)cc(=O)c2c1O | 39.1% (active)
Cc1cc(C(=O)OCC(=O)N2c3ccccc3NC(=O)C2(C)C)c(C)n1-c1ccccc1 | -1.9% (inactive)
CCO[C@H]1OC(C(=O)N2CCCCCCC2)=C[C@@H](c2ccc(C(F)(F)F)cc2)[C@@H]1CCCO | -1.98% (inactive) and 3.38% (inactive)
Cc1ccc(S(=O)(=O)CCC(=O)OCC(=O)NCCc2ccc(S(N)(=O)=O)cc2)cc1 | 1.6% (inactive)
O=C1C(Cl)=C(Oc2ccccc2)C(=O)c2ccccc21 | 4.78% (inactive)
COCCNc1nc(Nc2ccccc2Cl)c2sc(-c3ccccc3)cc2n1 | 35.1% (active)
COC(=O)c1cccc(NC(=O)c2cccc(N3C(=O)CCC3=O)c2)c1 | 45% (active)
COc1ccc2c3c([nH]c2c1)[C@H](CO)N(Cc1nccs1)CC31CCN(Cc2cccnc2)CC1 | 1.89% (inactive)
O=C1OC(/C=C/c2ccccc2)=NC/1=C/c1ccco1 | 38.7% (active)
O=C(COC(=O)c1cnc(Cl)c(Cl)c1)NCc1ccco1 | 10.4% (inactive)
CC(=O)N1[C@@H](CO)[C@@H](c2ccc(C3=CCCC3)cc2)C12CN(C(=O)C1CC1)C2 | 0.171% (inactive)
O=C(Nc1nc2ccc([N+](=O)[O-])cc2s1)c1ccncc1 | 65.7% (active)
Cc1ccc(S(=O)(=O)Nc2ccc3c(c2)C(=O)N([C@@H](C)CO)C[C@@H](C)[C@H](CN(C)Cc2ccc(Cl)c(Cl)c2)OCCCC[C@@H](C)O3)cc1 | -0.785% (inactive)
COc1cc(/C=C/C(=O)OCC(=O)NC(=O)NCc2ccccc2)ccc1OCC#N | 0.201% (inactive)
Cc1nc2ccccc2c(=O)n1-c1ccc(NS(=O)(=O)c2ccc(F)cc2F)cc1 | 49.9% (active)
Cc1noc(C)c1NC(=O)N(C)C[C@H]1Oc2ccc(N(C)C)cc2CC(=O)N([C@H](C)CO)C[C@H]1C | -3.82% (inactive)
COc1ccc(NC(=O)c2sc(=O)n(Cc3ccc(S(=O)(=O)N(C)C)cc3)c2C)cc1 | -0.522% (inactive)
Cc1cc(C=O)c(C)n1-c1ccc(NC2CCCCC2)c([N+](=O)[O-])c1 | -0.869% (inactive)
CO[C@@H]1CN(C)C(=O)c2ccc(NS(=O)(=O)c3cccc(C)c3)cc2OC[C@@H](C)NC[C@H]1C | -0.731% (inactive)
COc1ccc(NC(=O)N(C)C[C@H]2OCCCC[C@H](C)Oc3ccc(NS(C)(=O)=O)cc3C(=O)N([C@H](C)CO)C[C@@H]2C)cc1 | -0.91% (inactive)
C[C@H]1CN([C@@H](C)CO)C(=O)Cc2cc(NC(=O)CCCCCC(=O)Nc3ccccc3N)ccc2O[C@H]1CN(C)C(=O)Nc1ccc(F)cc1 | 0.452% (inactive)
COc1ccc(C(=O)/C=C/c2ccc(-c3ccccc3)cc2)cc1CSCC(=O)O | 63.7% (active)

Compound | inhibition
O=C(C1=C[C@@H](c2ccccc2)C[C@@H](OCCCCO)O1)N1CCN(Cc2ccccc2)CC1 | -1.99% (inactive)
CCOC(=O)c1ccc(NC(=O)Cc2cccs2)cc1 | 0.303% (inactive)
Cc1ccc(S(=O)(=O)/N=C2\C=C(NS(=O)(=O)c3ccc(C)cc3)C(=O)c3ccccc32)cc1 | 62.8% (active)
O=C(c1snnc1-c1ccccc1)N1CCOCC1 | -0.096% (inactive)
COCC#Cc1cnc2c(c1)C(=O)N([C@H](C)CO)C[C@H](C)[C@H](CN(C)C(=O)Nc1ccccc1OC)O2 | 0.658% (inactive)
O=C(NC1=CC(=O)c2ccccc2C1=O)c1ccccc1 | 1.17% (inactive)
CC(C)(C)[S@@](=O)N1Cc2cc(C(=O)O)nc(-c3cccc(-c4cccc(F)c4)c3)c2[C@H]1CCO | -2.52% (inactive)
Cc1ccc(NC(=O)OCCNC(=O)c2ccncc2)cc1 | 2.78% (inactive)
COc1ccc(S(=O)(=O)Nc2cccc3c2O[C@@H](CN(C)C(=O)Nc2ccccc2)[C@@H](C)CN([C@@H](C)CO)C3=O)cc1 | -2.16% (inactive)
Cc1ccc(S(=O)(=O)N(C)C[C@H]2Oc3ccc(NC(=O)Nc4cccc5ccccc45)cc3CC(=O)N([C@H](C)CO)C[C@H]2C)cc1 | -0.526% (inactive)
Cc1ccc(S(=O)(=O)N[C@H](CO)C(C)C)cc1 | 1.4% (inactive)
Cc1ccc(-c2nn(-c3ccccc3)cc2/C=C2\SC(=S)N(CCCCCC(=O)O)C2=O)o1 | 49.9% (active)
C[C@H](CO)N1C[C@H](C)[C@@H](CN(C)C(=O)Nc2ccc3c(c2)OCO3)OCCCC[C@H](C)Oc2ccc(NS(=O)(=O)c3cn(C)cn3)cc2C1=O | -1.24% (inactive)
CCO[C@H]1OC(C(=O)N2CCOCC2)=C[C@@H](c2ccc3c(c2)OCO3)[C@@H]1CCCO | 38.4% (active) and 1.81% (inactive)
Cc1cc(C(=O)CCC(=O)NNC(=O)c2ccccc2O)c(C)s1 | 4.5% (inactive)
COc1ccc(OC)c(/C=C/C(=O)c2ccc3c(c2)OCO3)c1 | 2% (inactive)
CC(C)NC(=O)N(C)C[C@H]1Oc2ncc(C#CC3CC3)cc2C(=O)N([C@H](C)CO)C[C@@H]1C | -0.116% (inactive)
CC(C)c1ccc(C=NNc2ccc([N+](=O)[O-])cn2)cc1 | -4.08% (inactive)
Cc1cccc(-c2ccc(C3[C@@H]4CN(C(=O)Nc5ccc(C(F)(F)F)cc5)C[C@H]3N4)cc2)c1 (some centres undefined) | 17.5% (inactive) and -2.54% (inactive)
CN1C(=O)c2cc(NC(=O)C3CC3)ccc2OC[C@@H]2O[C@@H](CC(=O)NCC3CCCCC3)CC[C@@H]21 | -1.04% (inactive)
